Laboratory results as given in PubChem BioAssay AID488969 (Vanderbilt High Throughput Screening Facility, 2010).
The full ranking holds about 110,000 compounds; the median of “z-score” is about -0.1, and the highest 2% start at about 2. For the sample, the highest values were picked, then their nearest neighbours and some compounds at random. Active and inactive are the calls of the source.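 The calls were made as follows: active = z-score in the third read window above 3 or below -3; inactive = the rest.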

These compounds were tested against Metabotropic glutamate receptor 8 (Rattus norvegicus) (UniProt P70579) (assay: mGluR8 Gi/Go-coupled signaling modulation – cell-based, rat, thallium flux, HTS, primary screen (AID 488969)). Settings: HEK293 rat mGluR8, GIRK (G protein-gated inwardly rectifying potassium channel) thallium flux, FluoZin2; at 10 µM; stronger effect = higher value; submaximal glutamate (EC20) added with thallium.
Sequence of Metabotropic glutamate receptor 8 (Rattus norvegicus) (P70579 whole entry, looked up): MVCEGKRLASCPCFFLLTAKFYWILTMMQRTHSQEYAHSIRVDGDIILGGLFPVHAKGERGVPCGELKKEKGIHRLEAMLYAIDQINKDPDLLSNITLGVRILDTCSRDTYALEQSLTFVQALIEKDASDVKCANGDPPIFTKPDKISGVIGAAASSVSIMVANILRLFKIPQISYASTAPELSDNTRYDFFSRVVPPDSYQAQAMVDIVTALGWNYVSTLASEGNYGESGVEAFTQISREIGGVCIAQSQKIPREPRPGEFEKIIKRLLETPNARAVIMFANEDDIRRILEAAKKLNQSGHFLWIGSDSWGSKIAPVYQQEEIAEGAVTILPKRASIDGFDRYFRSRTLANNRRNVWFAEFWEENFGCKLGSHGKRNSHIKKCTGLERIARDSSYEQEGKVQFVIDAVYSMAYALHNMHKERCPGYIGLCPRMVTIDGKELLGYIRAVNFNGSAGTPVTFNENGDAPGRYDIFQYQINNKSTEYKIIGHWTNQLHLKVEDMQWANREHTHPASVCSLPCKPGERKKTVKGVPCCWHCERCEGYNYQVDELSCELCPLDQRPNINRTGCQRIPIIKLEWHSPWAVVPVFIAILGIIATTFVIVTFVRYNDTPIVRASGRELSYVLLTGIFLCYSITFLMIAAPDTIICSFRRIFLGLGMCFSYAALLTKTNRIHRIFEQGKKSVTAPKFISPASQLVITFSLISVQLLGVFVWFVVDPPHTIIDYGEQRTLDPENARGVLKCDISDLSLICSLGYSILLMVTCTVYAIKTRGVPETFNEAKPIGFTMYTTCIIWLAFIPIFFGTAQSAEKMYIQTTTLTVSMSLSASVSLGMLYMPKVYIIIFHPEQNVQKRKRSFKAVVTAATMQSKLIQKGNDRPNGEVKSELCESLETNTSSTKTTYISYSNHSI

| SMILES | z-score |
| --- | --- |
| COc1ccccc1NC(=O)c1cc(Cl)ccc1NC(=O)c1ccco1 | 0.52 |
| CCOC(=O)c1cn2nc(-c3ccc(OCC)cc3)cc2nc1C1CCN(C(=O)OC(C)(C)C)CC1 | -0.13 |
| Cc1cc(N2CCN(Cc3ccccc3)CC2)n2nc(C)c(-c3ccccc3)c2n1 | 0.0393 |
| CCOC(=O)CNC(=O)CSc1nc(N(C)C)nc(N2CCOCC2)n1 | -0.116 |
| CC1=C(C(=O)Nc2ccc(F)cc2)C(c2ccc(C)o2)C2=C(CC(C)(C)CC2=O)N1 (configuration not stated) | 0.288 |
| Brc1ccc(-c2cn3ccccc3n2)s1 | -0.391 |
| Cn1c(=O)c2[nH]c(-c3cccnc3)nc2n(C)c1=O | 0.366 |
| CCCC(=O)Nc1c2c(nn1-c1ccc(OC)cc1)CS(=O)C2 (configuration not stated) | -1.01 |
| O=C(CN1CCN(Cc2ccccc2)CC1)N=Nc1c(O)[nH]c2ccccc12 | -0.328 |
| CCCOc1ccc(C(=O)NNC(=S)NC(=O)c2cc(-c3ccccc3)nc3ccccc23)cc1 | 0.558 |
| CSc1ccc(C(=S)N2CCN(CCO)CC2)cc1 | 0.0369 |
| Cc1cccc(NS(=O)(=O)c2cc(C(=O)N3CCc4ccccc4C3)ccc2Cl)c1C | -0.467 |
| COc1ccc(C(=O)c2c(C)c3cc(C)ccc3n2CC(O)CN2CCOCC2)cc1 (configuration not stated) | -0.197 |
| COc1ccc(CCn2c(C)cc(C(=O)CSc3nnnn3-c3ccccc3)c2C)cc1 | 0.292 |
| Cc1cccc(Oc2ncc(-c3ccc(Cl)cc3)cn2)c1 | 0.0612 |
| CCN1C(=O)CC(N2CCC(Cc3ccccc3)CC2)C1=O (configuration not stated) | -0.239 |
| CCOC(=O)c1ccc(NC(=O)CN2C(=O)CNC2=O)cc1 | -0.263 |
| CC(C)c1ccc(Oc2cccc(C(=O)/C(C#N)=C/N(C)C)c2)cc1 | -0.286 |
| Cc1ccc2oc(-c3cccc(NC(=S)NC(=O)c4cccs4)c3)nc2c1 | 3.78 (active) |
| O=C(CCCCCNS(=O)(=O)c1ccc(Br)cc1)NCCN1CCOCC1 | 0.263 |
| Cc1ccc(-c2noc(CCC(=O)NCCN3CCN(Cc4ccccc4)CC3)n2)cc1 | -0.696 |
| CCNc1nnc(-c2ccc(C)cc2)o1 | 2.74 |
| Cc1ccc(S(=O)(=O)NC(Cc2c[nH]c3ccccc23)C(=O)O)cc1 (configuration not stated) | -0.0187 |
| C=CCNC(=O)C(=O)N/N=C/c1ccco1 | 0.424 |

| SMILES | z-score |
| --- | --- |
| CCC(C)(C)n1nnnc1C(C(C)C)N1CCSCC1 (configuration not stated) | 0.805 |
| CCN(CC)S(=O)(=O)c1cccc(-c2n[nH]c(=S)n2/N=C/c2ccc(C(=O)OC)cc2)c1 | 3.19 (active) |
| COC(=O)c1ccc(CSc2nc3c(cnn3-c3ccccc3)c(=O)[nH]2)o1 | -0.686 |
| Cc1ccc(N2C(=O)C3CC(c4ccccc4)=C4C5C=CC(C6C(=O)N(c7ccc(C)cc7)C(=O)C56)C4C3C2=O)cc1 (configuration not stated) | -0.0459 |
| Cc1ccc(NC(=O)CCSCCC(=O)Nc2ccc(C)c(C)c2)cc1C | -0.0616 |
| COc1ccc2[nH]c(C)c(C(=O)CN3CCOCC3)c2c1 | 0.0884 |
| CC1CC1C(=O)OCC(=O)NC(=O)NCc1ccco1 (configuration not stated) | -0.131 |
| COc1ccc(C(=O)NC(=O)N2CCCCC2)cc1 | 0.975 |
| CC(C)OC(=O)c1c(NS(=O)(=O)c2ccccc2)sc2c1CCCC2 | 12.3 (active) |
| O=C(COC(=O)C1CCN(S(=O)(=O)c2ccc3c(c2)OCCO3)CC1)Nc1cc(C(F)(F)F)ccc1Cl | -0.303 |
| COc1ccc(CN2C(=O)c3ccccc3C(/C=N\OCc3ccc(C)cc3)C2=O)cc1 (configuration not stated) | 2.42 |
| O=C(Cc1csc(Nc2nc(=S)[nH]c3ccccc23)n1)NCc1cccc(Cl)c1 | 6.85 (active) |
| C=C(C)CNC(=S)N/N=C(\C)c1ccc(OC)cc1 | -1.56 |
| COc1ccc2nc(NC(=S)N(C)C)sc2c1 | 14.8 (active) |
| CC(C)NC(=O)Cn1c(=O)cnc2ccccc21 | 0.171 |
| CCOc1ccc(NC(=O)CCNc2c(N3CCCC3)c(=O)c2=O)cc1 | -0.437 |
| Cc1c(NC(=O)CSc2ncn[nH]2)c(=O)n(-c2ccccc2)n1C | 0.565 |
| COC(=O)c1nnn(CC(=O)Nc2cc(Cl)ccc2C)c1C(=O)OC | -0.484 |
| CCOc1ccc(-c2nc(C#N)c(NCc3ccc4c(c3)OCO4)o2)cc1 | 0.406 |
| O=C(COc1ccc(Br)cc1CO)Nc1ccccc1 | -0.336 |
| CCN(CC)P1(=O)OC(c2cc(OC)c(OC)c(OC)c2)=Nc2c1c(C)nn2-c1ccccc1 (configuration not stated) | -1.4 |
| COc1cccc(C2c3c(oc4ccccc4c3=O)C(=O)N2CCCN(C)C)c1OC (configuration not stated) | -0.0845 |
| COc1ccc(C(=O)C(c2ccccc2)N2CCOCC2)cc1 (configuration not stated) | 2.44 |
| CCOc1ccccc1Nc1ncccc1C(=O)N1CCCC1 | 1.1 |

| SMILES | z-score |
| --- | --- |
| CCC1CCCCN1CC(=O)c1c(C)[nH]c2ccccc12 (configuration not stated) | -0.699 |
| C=CCn1c(SCC(=O)c2cc(C)n(CCOC)c2C)nc2sc(C)c(C)c2c1=O | -0.255 |
| CCCC(=O)C1=C(O)C(C(=O)OC)C(C)(C)CC1=NC(C)(C)C (configuration not stated) | -0.418 |
| CC(C)CCn1c(SCC#N)nc2c(sc3ccccc32)c1=O | 5.93 (active) |
| CCOC(=O)c1nnn(CC(=O)Nc2cccc(Cl)c2C)c1C(=O)OCC | 2.12 |
| CCOC(=O)N1CCN(c2cc(=O)n(C3CCCCC3)c(=O)[nH]2)CC1 | 0.0254 |
| Nn1c(-c2cccc(Br)c2)n[nH]c1=S | -0.267 |
| O=C(Nc1nsc(-c2ccccc2)n1)c1cccs1 | -0.31 |
| COc1ccc(S(=O)(=O)NC(C)C(=O)O)cc1 (configuration not stated) | -0.408 |
| Fc1cccc2sc(Nc3nc4cc5c(cc4s3)OCCO5)nc12 | 2.25 |
| Cc1cc(C)nc(SCc2nnc(SCC(=O)NCc3ccco3)n2-c2ccccc2)n1 | -0.73 |
| COc1ccc(OC)c(N=c2oc3cc(O)ccc3cc2C(N)=O)c1 | 1.99 |
| O=C(Nc1cccc(C(=O)N2CCCC2)c1)c1ccccc1Cl | -0.0275 |
| N#Cc1c(N)nc(SCc2ccccc2)c(C#N)c1-c1ccco1 | 11.4 (active) |
| CC(=NC1CC1)c1c(-c2ccccc2)[nH]n(-c2nc3ccccc3s2)c1=O | -0.25 |
| Cc1ccn2c(NC3CCCCC3)c(C)nc2c1 | -0.312 |
| CN(C)c1ccnc2sc3c(NCC(O)CO)ncnc3c12 (configuration not stated) | -0.106 |
| C=CCn1c(SCc2c(F)c(F)c(F)c(F)c2F)nc(O)cc1=O | -0.151 |
| COc1ccc(CCNC(=O)c2ccc(CN3CCC(Cc4ccccc4)CC3)cc2)cc1 | -0.304 |
| c1cnc(N2CCSCC2)nc1 | -0.316 |
| COc1ccc(NC(=O)[C@H](COCc2ccccc2)NC(=O)OC(C)(C)C)cc1 | 0.329 |
| COc1ccccc1Nc1nnc(C)c(=O)[nH]1 | -0.361 |
| Fc1ccc(CN2C3=NCCCN3c3ccccc32)cc1 | -0.37 |
| N#CCCN1CCN(S(=O)(=O)c2ccc3c(c2)OCCCO3)CC1 | -0.473 |
